Measurements published in PubChem BioAssay (EPA / NIEHS).
Inconclusive results are not listed. Active and inactive are the calls of the source. How the source made its calls, unless noted: active means hit-call score of the fitted dose curve at least 0.9, where 1 is the maximum; inconclusive means response in the unintended direction; inactive means score below 0.9.

Legend:
[1] = TOX21_p53_BLA_p2_viability: Viability Assessment in the Tox21 HCT-116 p53 Agonism Beta-lactamase Assay, Phase 2 (AID 2283591);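 further: compound exposure lasted 16 h at 37 °C; actives lower the ATP signal meaning cytotoxicity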
Method in brief: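 HCT116 p53-bla cells, 4000/well, dosed after 5 h plating (217-fold dilution of DMSO stocks) and incubated 16 h at 37C. Viability taken as cellular ATP by CellTiter-Glo luminescence after 30 min RT; signal loss marks cytotoxicity.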

[2] = target: Cellular tumor antigen p53 (Homo sapiens) (UniProt P04637); assay: TOX21_p53_BLA_p2_ratio: Tox21 HCT-116 p53 Agonism Beta-lactamase Assay, Ratio, Phase 2 (AID 2283592)
Method in brief: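 In this cell-based reporter format, HCT116 cells were dosed with chemicals delivered from DMSO by 217-fold dilution and incubated 16 h at 37C. Emission at 460 and 530 nm after 2 h CCF4-AM loading provided the ratio, fitted upward versus DMSO.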

[3] = target: Cellular tumor antigen p53 (Homo sapiens) (UniProt P04637); assay: TOX21_p53_BLA_p3_ratio: Tox21 HCT-116 p53 Agonism Beta-lactamase Assay, Ratio, Phase 3 (AID 2283596)
Method in brief: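 HCT116 p53-bla cells (4000/well) given compound in DMSO (217-fold dilution) after 5 h, incubated 16 h at 37C. CCF4-AM substrate 2 h at room temperature; 460/530 nm emission ratio, gain fitted against DMSO.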

[4] = TOX21_p53_BLA_p4_viability: Viability Assessment in the Tox21 HCT-116 p53 Agonism Beta-lactamase Assay, Phase 4 (AID 2283597);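 further: hits lower the luminescence signal meaning cytotoxicity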
Method in brief: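 We seeded HCT116 p53 reporter cells at 4000/well and waited 5 h. We then added compounds in DMSO at a 217-fold dilution and incubated for 16 h. Viability was read as CellTiter-Glo luminescence after 30 min at RT.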

[5] = target: Cellular tumor antigen p53 (Homo sapiens) (UniProt P04637); assay: TOX21_p53_BLA_p5_ratio: Tox21 HCT-116 p53 Agonism Beta-lactamase Assay, Ratio, Phase 5 (AID 2283599)
Method in brief: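 HCT-116 p53-bla cells (4000/well) plated 5 h, dosed with compound (217-fold DMSO dilution) for 16 h at 37 C; CCF4-AM substrate 2 h at room temperature. Activity is the 460/530 nm emission ratio (405 nm excitation), fitted in gain-of-signal direction versus DMSO.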

[6] = TOX21_p53_BLA_p5_viability: Viability Assessment in the Tox21 HCT-116 p53 Agonism Beta-lactamase Assay, Phase 5 (AID 2283600)
Method in brief: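 Compounds, pinned from DMSO at 217-fold dilution, were left on the cells for 16 h. The viability endpoint was ATP content measured by CellTiter-Glo luminescence, where falling signal reflects cytotoxicity.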

[7] = target: Cellular tumor antigen p53 (Homo sapiens) (UniProt P04637); assay: TOX21_p53_BLA_p4_ratio: Tox21 HCT-116 p53 Agonism Beta-lactamase Assay, Ratio, Phase 4 (AID 2283601)
Method in brief: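 HCT-116 p53 beta-lactamase reporter cells (4000/well) preincubated 5 h, then compound (217-fold dilution of DMSO stock) for 16 h at 37C. CCF4-AM substrate added 2 h at room temperature; 460/530 nm emission ratio fitted upward versus DMSO.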

[8] = target: PGR (gene 5241) (UniProt P06401); assay: TOX21_PR_BLA_Followup_Agonist_ratio: Tox21 HEK293 Progesterone Receptor (PR) Agonism Beta-lactamase Follow-Up Assay, Ratio (AID 2283933)
Method in brief: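 HEK293T PR-UAS-bla, 2% CS-FBS; 6 hr preincubation, cpd/DMSO pinned, 16 hr 37C/5% CO2; LiveBLAzer B/G 2 hr RT; FRET ch2/ch1 ratio, agonist direction vs DMSO. Viability by CellTiter-Glo in same wells.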

[9] = target: PGR (gene 5241) (UniProt P06401); assay: TOX21_PR_BLA_Followup_Antagonist_ratio: Tox21 HEK293 Progesterone Receptor (PR) Antagonism Beta-lactamase Follow-Up Assay, Ratio (AID 2283934)
Method in brief: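 HEK293T PR-UAS-bla, 2% CS-FBS; 6 hr plating, then cpd + R5020 (1 nM final), 16 hr 37C/5% CO2. B/G FRET substrate 2 h RT. Ratio ch2/ch1 vs DMSO; CellTiter-Glo viability multiplexed, autofluorescence checked.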

[10] = TOX21_PR_BLA_Followup_Agonist_viability: Viability Assessment in the Tox21 HEK293 Progesterone Receptor (PR) Agonism Beta-lactamase Follow-Up Assay (AID 2283935);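 further: cells exposed to compound for 16 hr at 37 °C; signal loss means lower viability so actives are cytotoxic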
Method in brief: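 HEK293T PR-UAS-bla, 3,000 cells/well, 2% CS-FBS; 6 hr pre-incubation; cpd in DMSO, 16 hr 37C; LiveBLAzer 2 hr RT, then CellTiter-Glo 30 min RT, luminescence. Decrease = lost viability.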

[11] = TOX21_PR_BLA_Followup_Antagonist_viability: Viability Assessment in the Tox21 HEK293 Progesterone Receptor (PR) Antagonism Beta-lactamase Follow-Up Assay (AID 2283936);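 further: hits lower the luminescence signal meaning cytotoxicity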
Method in brief: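 PR-UAS-bla HEK293T cells (3,000/well, 2% charcoal-stripped FBS) given compound plus R5020 agonist, 16 h at 37C. CellTiter-Glo added after bla read, 30 min at room temperature; luminescence loss indicates cytotoxicity.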

[12] = target: PGR (gene 5241) (UniProt P06401); assay: TOX21_PR_LUC_Followup_Agonist: Tox21 HEK293 Progesterone Receptor (PR) Agonism Luciferase Follow-Up Assay (AID 2283937; active means hit-call score of the fitted dose curve at least 0.9, where 1 is the maximum; inactive means score below 0.9)
Method in brief: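 Cells: HEK293-PR-A-luc, 3,000/well, 10% charcoal-stripped FBS assay medium. Compound added after 5 h; 16 h, 37C, 0% CO2. ONE-Glo luciferase, luminescence. Positive fit vs DMSO.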

[13] = target: PGR (gene 5241) (UniProt P06401); assay: TOX21_PR_LUC_Followup_Antagonist: Tox21 HEK293 Progesterone Receptor (PR) Antagonism Luciferase Follow-Up Assay (AID 2283938);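 further: curve fitted upward as signal gain over DMSO baseline despite antagonist label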
Method in brief: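 Luminescence from ONE-Glo reagent, measured after 30 min at room temperature, served as readout. Cells (HEK293 carrying PR-A-luc) had been treated 16 h at 37C with DMSO-dissolved compounds. Activity was fitted against DMSO controls.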

[14] = TOX21_PR_LUC_Followup_Antagonist_viability: Viability Assessment in the Tox21 HEK293 Progesterone Receptor (PR) Antagonism Luciferase Follow-Up Assay (AID 2283940)
Method in brief: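 Multiplexed viability counter-screen: after 5 days in charcoal-stripped-FBS medium, HEK293-PR-A-luc cells are plated, pinned with DMSO-dissolved compounds for 16 h at 37C, and ATP content is quantified luminescently via CellTiter-Glo.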

[15] = TOX21_PR_LUC_Followup_Agonist_viability: Viability Assessment in the Tox21 HEK293 Progesterone Receptor (PR) Agonism Luciferase Follow-Up Assay (AID 2283941);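 further: loss of signal means cytotoxicity so actives lower viability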
Method in brief: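 Cells were kept 5 days in charcoal-stripped serum medium before plating HEK293-PR-A-luc at 3,000 cells/well. After 5 h they received DMSO-dissolved compound and incubated 16 h at 37C. Viability was taken from CellTiter-Glo ATP luminescence.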

[16] = TOX21_p53_BLA_p3_viability: Viability Assessment in the Tox21 HCT-116 p53 Agonism Beta-lactamase Assay, Phase 3 (AID 2283593);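 further: cells exposed to compound for 16 h before reading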
Method in brief: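 HCT116 cells, 4000/well, dosed 5 h after plating by pin transfer (217-fold dilution from DMSO stock) and incubated 16 h at 37C, 5% CO2. Viability read as ATP luminescence with CellTiter-Glo after 30 min at room temperature.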

Measured: AC50

PGR (gene 5241), sequence (P06401 whole entry, looked up): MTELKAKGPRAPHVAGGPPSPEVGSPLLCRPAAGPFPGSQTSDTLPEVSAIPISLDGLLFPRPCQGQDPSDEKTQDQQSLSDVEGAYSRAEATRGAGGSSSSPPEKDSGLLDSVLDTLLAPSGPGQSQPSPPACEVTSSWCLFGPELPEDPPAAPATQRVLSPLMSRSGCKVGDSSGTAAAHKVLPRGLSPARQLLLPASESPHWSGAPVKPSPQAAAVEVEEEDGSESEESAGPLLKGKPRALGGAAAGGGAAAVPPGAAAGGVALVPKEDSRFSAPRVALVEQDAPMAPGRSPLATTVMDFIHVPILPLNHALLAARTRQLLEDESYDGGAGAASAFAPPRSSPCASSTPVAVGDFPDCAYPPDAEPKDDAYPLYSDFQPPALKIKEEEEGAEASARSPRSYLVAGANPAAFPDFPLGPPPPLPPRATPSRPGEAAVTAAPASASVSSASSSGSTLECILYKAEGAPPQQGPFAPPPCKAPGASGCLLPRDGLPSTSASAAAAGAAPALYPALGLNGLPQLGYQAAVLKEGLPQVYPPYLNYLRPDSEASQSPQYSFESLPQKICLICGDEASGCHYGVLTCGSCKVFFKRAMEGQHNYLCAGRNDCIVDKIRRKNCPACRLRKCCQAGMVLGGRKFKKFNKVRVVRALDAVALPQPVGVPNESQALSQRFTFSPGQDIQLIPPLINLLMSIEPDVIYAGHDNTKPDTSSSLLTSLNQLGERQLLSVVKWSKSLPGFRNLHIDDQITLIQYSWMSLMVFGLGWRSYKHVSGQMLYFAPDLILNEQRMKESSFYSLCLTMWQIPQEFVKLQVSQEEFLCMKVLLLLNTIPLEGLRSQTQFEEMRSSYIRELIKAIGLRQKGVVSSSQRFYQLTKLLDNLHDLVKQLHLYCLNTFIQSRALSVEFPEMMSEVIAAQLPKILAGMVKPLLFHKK
Cellular tumor antigen p53 (Homo sapiens), sequence (P04637 whole entry, looked up): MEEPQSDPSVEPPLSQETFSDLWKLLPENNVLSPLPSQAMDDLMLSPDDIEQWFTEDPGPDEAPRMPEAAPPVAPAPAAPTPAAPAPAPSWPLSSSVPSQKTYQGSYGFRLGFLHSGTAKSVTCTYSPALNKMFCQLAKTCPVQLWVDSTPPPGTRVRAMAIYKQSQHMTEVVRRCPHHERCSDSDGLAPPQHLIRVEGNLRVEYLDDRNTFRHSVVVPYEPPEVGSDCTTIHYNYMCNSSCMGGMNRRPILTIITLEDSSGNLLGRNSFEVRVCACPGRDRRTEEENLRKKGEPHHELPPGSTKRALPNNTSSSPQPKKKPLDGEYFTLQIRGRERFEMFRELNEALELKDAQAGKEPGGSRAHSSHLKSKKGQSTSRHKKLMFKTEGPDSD

CCOP(=S)(OCC)Oc1cc(Cl)c(Br)cc1Cl
active: [4] 72.9 µM | [9] 6.49 µM | [13] 5.76 µM
not listed: [16]
inactive: all other assays above

ClC(Cl)(Cl)Cl
inactive: [1] | [2] | [3] | [4] | [5] | [7]

Cn1c(N)nc2c3cccnc3ccc21
inactive: [1] | [2] | [3] | [4] | [5] | [7]

O=C(O)c1cc(Cl)ccc1Cl
inactive: [1] | [2] | [3] | [4] | [5] | [6]

CCCCCCCCCCCOC(=O)c1ccccc1C(=O)OCCCCCCCCCCC
inactive: [1] | [2] | [3] | [4] | [5] | [7]

CCCC(=O)Cl
inactive: [1] | [2] | [3] | [4] | [6]

O=P(O)(O)C(Cl)(Cl)P(=O)(O)O
inactive: [1] | [2] | [3] | [4] | [5] | [6] | [7]

C=CCOCC1CO1 (centres undefined)
inactive: [1] | [2] | [3] | [4] | [5] | [6]

CCOc1ccc2c3c1O[C@H]1[C@@H](O)C=C[C@H]4[C@@H](C2)N(C)CC[C@@]341
inactive: [1] | [2] | [3] | [4]

CCC1(c2ccccc2)CCC(=O)NC1=O (centres undefined)
inactive: [1] | [2] | [16] | [6]

N#CCCSCCC#N
inactive: [1] | [2] | [3] | [4] | [5] | [7]

CNC(=O)Oc1cc(C)cc(C(C)C)c1
inactive: [1] | [2] | [3] | [4] | [5] | [6] | [7]

CN1[C@@H]2CC[C@H]1CC(O)C2 (some centres undefined)
inactive: [1] | [2] | [3] | [4] | [5] | [6] | [7]

Oc1ccc(Cl)c(Cl)c1
inactive: [1] | [2] | [3] | [4] | [5] | [6] | [7]

COP(=O)(OC)OC(=CCl)c1cc(Cl)c(Cl)cc1Cl
inactive: [1] | [2] | [3] | [4] | [5] | [7]

SCc1ccccc1
inactive: [1] | [2] | [16] | [7]

O=[N+]([O-])c1ccc2ccc3cccc4ccc1c2c34
active: [9] 12.2 µM | [13] 13 µM
not listed: [3] | [4] | [6] | [8]
inactive: all other assays above
